Test system: HepG2
Test: GSK_TCMDC: Percent inhibition of human HepG2 cell line. Test compounds present at 10uM.
Type: functional

Row | SMILES | Inhibition [%]
1 | COc1cc(NC(=O)Nc2ccc([N+](=O)[O-])cc2OC)c(OC)cc1Cl | 38
2 | CC(c1cccc(S(=O)(=O)NCc2ccc(Cl)cc2Cl)c1)N1CCC(N2CCCCC2)CC1 (centres undefined) | 36
3 | CCCCCC(C)C(C)c1cc(O)c2c(c1)OC(C)(C)CC2(O)c1ccnn1C (centres undefined) | 20
4 | CCn1c(-c2nonc2N)nc2c(-c3cccc(NC(=O)Nc4cccc(C#N)c4)c3)ncc(OCCCN)c21.O=C(O)C(F)(F)F | 37
5 | CN1CCC(NCc2ccc(-c3ccc(S(=O)(=O)NCc4ccccc4)cc3)cc2)CC1.O=C(O)C(F)(F)F | 40
6 | Cc1c(Cc2ccccc2)c(=O)oc2c(C)c3c(cc12)CN(CC(C)c1ccccc1)CO3 (centres undefined) | 1
7 | CCNc1cc(C(=O)N[C@@H](Cc2ccccc2)[C@H](O)CNC2C3CC4CC(C3)CC2C4)cc(N2CCCCS2(=O)=O)c1.Cl (some centres undefined) | 0
8 | CN1CCC(C(=O)Nc2cccc(-c3ccc(-c4nc5cc(C(F)(F)F)ccc5[nH]4)cc3)c2)CC1 | 38
9 | COc1ccc(NC(=O)CSc2nc(-c3ccccc3Cl)ns2)cc1 | 11
10 | CS(=O)(=O)c1ccc(CNCc2cccc(-c3cccc(-c4nc5ccccc5[nH]4)c3)c2)cc1.O=C(O)C(F)(F)F | 3
11 | COc1cc(Cc2cnc(N)nc2N)cc(OC)c1OCCCCC(=O)O.Cl | 0
12 | CC1Cc2ccccc2N1CC(=O)Nc1cc(C(F)(F)F)ccc1-n1cncn1 (centres undefined) | 17
13 | COc1cccc2c(C)cc(NCc3ccc(Cl)cc3)nc12 | 7
14 | O=S(=O)(c1cccc(Br)c1)N1CCCCC(c2ccc(C(F)(F)F)cc2)=N1 | 30
